Reference: PubChem BioAssay AID1347426 (Functional Genomics Laboratory (NCATS/FGL), 2020)
In all, about 31,000 sequences went through this assay and about 1,400 (4.5%) were called active. Shown is part of a subset that was picked to be rich in actives. Unmarked numbers belong to inactive results.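 How the source made its calls: active means median seed-adjusted z-score above 1 or below -1; inactive means the rest.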

Assay: Novel Modifiers of Survival Motor Neuron (SMN) Protein: Gene Identification via Genome-wide siRNA Screen;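 further: luminescence tracks full-length SMN protein made from the SMN2 reporter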
Conditions: HEK293T SMN2-luciferase reporter, siRNA knockdown, 72 h; actives lie on both sides
In short: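 HEK293T cells stably expressing an SMN2 splicing/cDNA-luciferase reporter were reverse-transfected with a druggable-genome siRNA library and read by luminescence at 72 hours; hits defined by MAD score above 1.0 or below -1.0.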

Row | Sequence | median seed-adjusted z-score
1 | CCACCUACAGAGUGUCCUATT against EMID2 | 0.0465
2 | GCAAGUGUUUUGAUCAAAATT against ZNF662 | 0.352
3 | GCUAAGAAGAGAUAAUGAATT against MLKL | 0
4 | CAGGUACCGUCAUCACAUUTT against PCDHA7 | 0.552
5 | CGGGUAAACUAUGAGCUGATT against ADCY2 | 0.173
6 | CAGACUUAUUGUAACAAGATT against ENPP3 | 0.66
7 | CAAACAUCUAUGCAGCAAATT against MS4A8B | 0.207
8 | GGAAGAUGUUGACAUAUUUTT against ACAT2 | 1.25 (active)
9 | GGAUGUUUCCUACCUAUAUTT against FOLR1 | -1.31 (active)
10 | CAAAGUACCGAGUCGAAUATT against SENP7 | 0.547
11 | CAGCCCGUUUUGAAGGGUATT against CRIP3 | 1.7 (active)
12 | CAAACGAGGUGAACGAUGATT against PYGO1 | -1.23 (active)
13 | GCAUAUCUUCUAACUUGCATT against EVI1 | 0
14 | GGACGAGACUCAGAGUCAUTT against CD93 | -0.0879
15 | GCAUUUGCCCAGUUCAUGATT against RBM28 | 0.649
16 | GCAGCAUGCUACAACCAAATT against RNF25 | -0.0826
17 | GACCGGCCGUUCAGAAUGATT against RPUSD1 | 0.327
18 | GGCAAGUUCUCCUUCGACATT against ALDH3B1 | 0.148
19 | GACCGACUGCAGAACAAUATT against PDE6B | -0.336
20 | GAAUUCACUUCAGAGCAAUTT against LMO4 | -0.067
21 | GGAAAGCAACAUACAGACATT against FABP6 | 0.122
22 | CCAAUCUGGUGACGAUUUATT against SP110 | -0.788
23 | GCAGAUCUCAUGUCCUCUATT against FPGS | -0.853
24 | UGGUCCGACUGGUACGACATT against TAC1 | 0.0499
25 | GAGUUUCGCCUGCUACAGATT against CELSR3 | 0
26 | GUGCGAAAGAGAAUCUUAATT against SPIRE1 | 0.336
27 | GGACCGUGUUCUUUACGUATT against NDUFAB1 | -0.282

Row | Sequence | median seed-adjusted z-score
28 | GAGACAAACUAAUUGAGAATT against PPP1R8 | -0.029
29 | CGUCAUCAGACUCAAUGAATT against 12-Sep | 0.286
30 | GGAAAGGAAUGGUCACGAATT against ZNF321 | -0.642
31 | GAGUAUUCUGAGUACAUGATT against ZFP42 | -0.537
32 | UGUUAAGCUUCAUCAGUAUTT against MRGPRX1 | -0.188
33 | GUCUAUGAAUUGGACAAGATT against PGAM1 | -0.234
34 | CAGUCCCUCUAUCACAUAUTT against ERH | -1.25 (active)
35 | AGAUCGACGUGAUCAAGCATT against GNAS | -0.531
36 | GUAGGACCCUAAUAUCGAUTT against TEP1 | -0.495
37 | GGAGUAACUGAGAUAGAAATT against AGPAT3 | 0
38 | CAUUCUCAGUCAUCAUAGATT against ATP8A2 | 0
39 | ACAAGCACCUAGACCAUGATT against ANGPTL4 | 1.37 (active)
40 | GUAUCGAAGUGGAGACAAUTT against NELL1 | -0.466
41 | GACUCAAUGCUACUAUCAATT against ADAM32 | 1.75 (active)
42 | GGAGAAGAAUGAGCAACUUTT against ADAM19 | 0.0996
43 | GCUGGACCGUAAAAUUGAATT against PSMC4 | -0.361
44 | GAAGGAUUUUGAGCCCGAATT against LETM1 | -0.491
45 | GGCUAGCCCUAGUAUGGAATT against CCAR1 | -1.18 (active)
46 | GUGCUAAAUUUAGCUCAAATT against IL2 | 0.0694
47 | CCUCGAUUCUUAAAGACGATT against RELN | 0.207
48 | GCCUGACCCGUGAGACAAATT against THY1 | -1.1 (active)
49 | CAAUGGAUCGGCUUCCUUATT against ADRA2B | 0.00853
50 | GGACUUCUGAAAAUUCGCATT against EP400 | 1.83 (active)
51 | UGACAUCCGUGACCUCUAATT against LHX9 | 0.157
52 | GUUCCUUAUUGUUAAGGUATT against PCDHB10 | -0.09
53 | GUAUCAUGGAUGGAAAAGATT against ASRGL1 | 0
54 | GGAGCUCACUGACGAGAAUTT against POLR2C | -2.95 (active)
